Test results published in PubChem BioAssay.
The source made the active and inactive calls. The rule behind the calls is not given here.

Target: Pantothenate synthetase (Mycobacterium tuberculosis (strain ATCC 25618 / H37Rv)) (UniProt P9WIL5)
Assay: Recombinant Mtb pantothenate synthetase (PanC) inhibitors, coupled enzyme, confirmatory (AID 375);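 note: 0% = full reaction with vehicle and 100% = no enzyme background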
Details: coupled enzyme assay; at 10 µM, stronger effect = higher value

Sequence of Pantothenate synthetase (Mycobacterium tuberculosis (strain ATCC 25618 / H37Rv)) (P9WIL5 whole entry, looked up): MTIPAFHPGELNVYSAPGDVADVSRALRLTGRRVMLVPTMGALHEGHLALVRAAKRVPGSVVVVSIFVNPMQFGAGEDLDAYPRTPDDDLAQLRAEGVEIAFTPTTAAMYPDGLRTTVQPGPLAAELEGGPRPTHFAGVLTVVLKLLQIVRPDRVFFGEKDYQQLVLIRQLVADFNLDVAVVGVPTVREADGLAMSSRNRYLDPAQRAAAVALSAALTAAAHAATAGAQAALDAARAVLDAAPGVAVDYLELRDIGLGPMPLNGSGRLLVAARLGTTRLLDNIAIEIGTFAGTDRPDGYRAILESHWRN

Question: For `CCOC(=O)N1CCN(c2c(NCCN(C)Cc3ccccc3)c(=O)c2=O)CC1`, which inhibition is on record?
Answer: Its inhibition is 0% (inactive).

Question: How did the inhibition turn out when `CN(C)S(=O)(=O)N1CCN(S(=O)(=O)c2ccc(F)cc2)CC1` was run?
Answer: The inhibition was 0% (inactive).

Question: With `Cc1ccc(-n2ncc3c(Nc4c(C)n(C)n(-c5ccccc5)c4=O)ncnc32)c(C)c1` as the compound, how does the inhibition read?
Answer: The inhibition was 10% (inactive).

Question: Which inhibition does the source give for `O=C(CSc1nnc2ncccn12)N1CCCCCC1` here?
Answer: The inhibition was 0% (inactive).

Question: Which inhibition does the source give for `Cc1ccc(C(=O)OCC(=O)Nc2ccc3c(c2)OCO3)o1` here?
Answer: The inhibition was 4% (inactive).

Question: How did the inhibition turn out when `CC1(C)CC(=O)N(CC(=O)NCc2ccccc2)c2ccccc2S1(=O)=O` was run?
Answer: The inhibition was 0% (inactive).

Question: With `O=C(c1c(F)cccc1F)N(Cc1ccccn1)C1CCCC1` as the compound, how does the inhibition read?
Answer: Its inhibition is 1% (inactive).

Question: Which inhibition does the source give for `Cc1ccc2nsnc2c1S(=O)(=O)N(Cc1cc2cccc(C)c2[nH]c1=O)CC1CCCO1` (stereo not drawn) here?
Answer: Its inhibition is 0% (inactive).

Question: `Cc1sc2nc3n(c(=O)c2c1C)NC(=O)CC3` was tested. Which inhibition did it give?
Answer: Its inhibition is 0% (inactive).

Question: With `C/C(N)=C(/C#N)C(=O)COC(=O)CCSc1ccccc1` as the compound, how does the inhibition read?
Answer: The inhibition was 0% (inactive).

Question: With `COc1ccc(C2CC(c3ccc(Cl)cc3Cl)n3nc(N)nc3N2)cc1` (stereo not drawn) as the compound, how does the inhibition read?
Answer: Its inhibition is 0% (inactive).

Question: With `CC(C)CCN1CC(C(=O)NCc2ccccc2)CC1=O` (stereo not drawn) as the compound, how does the inhibition read?
Answer: Its inhibition is 0% (inactive).

Question: `CCOC(=O)N1CCN(C(=O)c2ccc3nc4ccsc4c(=O)n3c2)CC1` was tested. Which inhibition did it give?
Answer: Its inhibition is 2% (inactive).

Question: With `COc1ccc(-n2c(SCC#N)nc3ccccc3c2=O)cc1` as the compound, how does the inhibition read?
Answer: Its inhibition is 1% (inactive).

Question: How did the inhibition turn out when `CC(C)(C)C(=O)OCC1OC(n2cnc(C(N)=O)n2)C(O)C1O` (stereo not drawn) was run?
Answer: The inhibition was 3% (inactive).

Question: Which inhibition does the source give for `C=CCSc1nnc(-c2ccc(Cl)cc2Cl)o1` here?
Answer: Its inhibition is 5% (inactive).

Question: For `O=C(Nc1cccc2ccccc12)N1CCOCC1`, which inhibition is on record?
Answer: Its inhibition is 0% (inactive).

Question: With `CC(=O)c1ccc(OCC(O)CN2CCN(CCO)CC2)cc1` (stereo not drawn) as the compound, how does the inhibition read?
Answer: The inhibition was 4% (inactive).

Question: How did the inhibition turn out when `N#C/C(C(=O)c1ccccc1)=C1/CCCN1` was run?
Answer: Its inhibition is 3% (inactive).

Question: Which inhibition does the source give for `CCOc1ccccc1NC(=O)CSc1c(C)n[nH]c1C` here?
Answer: The inhibition was 5% (inactive).

Question: `Cc1ccc(-c2nc3ccccc3[nH]2)s1` was tested. Which inhibition did it give?
Answer: The inhibition was 0% (inactive).

Question: With `CC(=O)c1cccc(S(=O)(=O)N2CCC(n3nnc4cc(F)ccc43)CC2)c1` as the compound, how does the inhibition read?
Answer: The inhibition was 0% (inactive).

Question: For `CCc1nc(C)c(C#N)c2cc(OC)c(OC)cc12`, which inhibition is on record?
Answer: The inhibition was 0% (inactive).
